# Records with an inconclusive call do not appear. A number with no mark means an inactive call. The source made the active and inactive calls. Calls follow the shape of the full dose curve; tested in HEK293 reporter line.
# Assay: qHTS for Inhibitors of the Functional Ribonucleoprotein Complex (vRNP) of Lassa (LASV) Arenavirus: LASV Primary Screen - GLuc reporter signal (AID 1347082); also: nearly all actives have a fitted effect of over 60% in size
# Conditions: LASV minigenome vRNP, Gaussia luciferase reporter; series mostly up to 57.5 µM; activity change, negative = inhibition: at the top concentration
# % is scaled to controls: 0 for no effect and ±100 for the full control effect; potency is read from the fitted curve at half-maximal effect.
SMILES,"activity change, negative = inhibition [%]",Potency
Cc1ccc(C(=O)C(=O)O)cc1C,0.697,
COC(=O)c1cc(Cl)ccc1OC,-8.6,
CCCCC(O)/C=C(C)/C=C/C=C/C(=O)N1CCCC1=O (stereo unspecified),3.86,
Nc1ccc(S(=O)(=O)Nc2ccc(Cl)nn2)cc1,14.2,
NC(=O)N1c2ccccc2C=Cc2ccccc21,,inactive
NC(=O)c1ncn([C@@H]2O[C@H](CO)[C@@H](O)[C@H]2O)c1O,,inactive
O=C(Cn1ccnc1[N+](=O)[O-])NCc1ccccc1,11.8,
Cc1cc(=O)oc2cc(O[C@@H]3SC[C@@H](O)[C@H](O)[C@H]3O)ccc12,-1.09,
CCOC(=O)[C@H](CCc1ccccc1)N[C@@H](C)C(=O)N1CCC[C@H]1C(=O)O,0.313,
CC(C)CCCC(C)NCCC(C)C (stereo unspecified),-0.94,
CCn1ccc(NS(=O)(=O)c2ccc(N)cc2)nc1=O,-4.08,
CNCc1ccccc1,3.99,
CCOC(=O)c1ccc(OCCN2C[C@H](O)[C@@H](O)[C@H](O)[C@H]2CO)cc1,-8.48,
Nc1c(I)cc(I)c(C(=O)N(CCC(=O)O)c2ccccc2)c1I,5.53,
NC(N)=NC(=O)Cc1c(Cl)cccc1Cl,,inactive
O=C1CC[C@H](C(=O)N2CCCCC2)N1,-2.6,
CC(=O)Nc1c(I)cc(I)c(C(=O)O)c1I,-4.23,
CS(=O)(=O)c1ccc([C@@H](O)[C@@H](CF)NC(=O)C(Cl)Cl)cc1,-5.69,
CC(C(=O)O)c1cccc(Oc2ccccc2)c1 (stereo unspecified),0.455,

SMILES,"activity change, negative = inhibition [%]",Potency
O=C(O)Cn1cnnn1,1.46,
NC1CCN(c2cccc(Cl)n2)CC1,,inactive
Nc1ccc(C(=O)Oc2ccccc2)c(O)c1,-14.7,
NS(=O)(=O)c1cc(-c2nn[nH]n2)c(NCc2cccs2)cc1Cl,8.03,
Cc1cc(O)cc2c1O[C@](C)(CCC[C@H](C)CCC[C@H](C)CCCC(C)C)CC2,-0.486,
COc1cccc2c1C(=O)c1c(O)c3c(c(O)c1C2=O)C[C@@](O)(C(C)=O)C[C@H]3O[C@H]1C[C@H](N)[C@H](O)[C@H](C)O1,,1220 nM (active)
Cc1oc(=O)oc1CN1CCN(c2cc3c(cc2F)c(=O)c(C(=O)O)c2n3C(C)S2)CC1 (stereo unspecified),,inactive
CCCCCCCCCCCCCCCCO,,inactive
CN1C(C(=O)Nc2ccccn2)=C(O)c2sccc2S1(=O)=O,,inactive
CC(C)(C)NCC(O)COc1ccccc1OCC1CCCO1 (stereo unspecified),15,
COC(=O)/C=C(/C)N,4.45,
Nc1nc(N)nc(-c2cc(Cl)ccc2Cl)n1,,inactive
CC1(C)O[C@@H]2C[C@H]3[C@@H]4CCC5=CC(=O)C=C[C@]5(C)[C@@]4(F)[C@@H](O)C[C@]3(C)[C@]2(C(=O)CO)O1,10.9,
O=C1C(O)=C(O)C(=O)C(O)=C1O,-24.6,
NC(CS)C(=O)O (stereo unspecified),3.97,
CCOC(=O)C1=C[C@@H](OC(CC)CC)[C@H](NC(C)=O)[C@@H](N)C1,12.8,
Cc1cccc(C(=O)O)c1O,-1.69,
CC(C)(C)NCC(O)c1cc(O)cc(O)c1 (stereo unspecified),,inactive
Cc1cccc(C)c1NC(=O)CN1CCCCCC1,1.79,

# Assay: qHTS for Inhibitors of the Functional Ribonucleoprotein Complex (vRNP) of Lassa (LASV) Arenavirus: Viability assay - alamar blue signal for LASV Primary Screen (AID 1347083); also: nearly all actives have a fitted effect of over 80% in size
# Conditions: cell viability, alamar blue fluorescence (LASV minigenome counter-screen); series mostly up to 57.5 µM; activity change, negative = reduced viability: at the top concentration
SMILES,"activity change, negative = reduced viability [%]",Potency
Cc1ccc(C(=O)C(=O)O)cc1C,1.79,
COC(=O)c1cc(Cl)ccc1OC,-7.07,
CCCCC(O)/C=C(C)/C=C/C=C/C(=O)N1CCCC1=O (stereo unspecified),19.5,
Nc1ccc(S(=O)(=O)Nc2ccc(Cl)nn2)cc1,2.46,
NC(=O)N1c2ccccc2C=Cc2ccccc21,,inactive
NC(=O)c1ncn([C@@H]2O[C@H](CO)[C@@H](O)[C@H]2O)c1O,,inactive
O=C(Cn1ccnc1[N+](=O)[O-])NCc1ccccc1,6.74,
Cc1cc(=O)oc2cc(O[C@@H]3SC[C@@H](O)[C@H](O)[C@H]3O)ccc12,2.88,
CCOC(=O)[C@H](CCc1ccccc1)N[C@@H](C)C(=O)N1CCC[C@H]1C(=O)O,6.58,
CC(C)CCCC(C)NCCC(C)C (stereo unspecified),6.96,
CCn1ccc(NS(=O)(=O)c2ccc(N)cc2)nc1=O,-6.65,
CNCc1ccccc1,5.08,
CCOC(=O)c1ccc(OCCN2C[C@H](O)[C@@H](O)[C@H](O)[C@H]2CO)cc1,0.193,
Nc1c(I)cc(I)c(C(=O)N(CCC(=O)O)c2ccccc2)c1I,-27.3,
NC(N)=NC(=O)Cc1c(Cl)cccc1Cl,,inactive
O=C1CC[C@H](C(=O)N2CCCCC2)N1,3.36,
CC(=O)Nc1c(I)cc(I)c(C(=O)O)c1I,0.854,
CS(=O)(=O)c1ccc([C@@H](O)[C@@H](CF)NC(=O)C(Cl)Cl)cc1,-2.99,
CC(C(=O)O)c1cccc(Oc2ccccc2)c1 (stereo unspecified),8.41,

SMILES,"activity change, negative = reduced viability [%]",Potency
O=C(O)Cn1cnnn1,8.93,
NC1CCN(c2cccc(Cl)n2)CC1,,inactive
Nc1ccc(C(=O)Oc2ccccc2)c(O)c1,-0.862,
NS(=O)(=O)c1cc(-c2nn[nH]n2)c(NCc2cccs2)cc1Cl,5.7,
Cc1cc(O)cc2c1O[C@](C)(CCC[C@H](C)CCC[C@H](C)CCCC(C)C)CC2,1.41,
COc1cccc2c1C(=O)c1c(O)c3c(c(O)c1C2=O)C[C@@](O)(C(C)=O)C[C@H]3O[C@H]1C[C@H](N)[C@H](O)[C@H](C)O1,,153 nM (active)
Cc1oc(=O)oc1CN1CCN(c2cc3c(cc2F)c(=O)c(C(=O)O)c2n3C(C)S2)CC1 (stereo unspecified),,inactive
CCCCCCCCCCCCCCCCO,,inactive
CN1C(C(=O)Nc2ccccn2)=C(O)c2sccc2S1(=O)=O,,inactive
CC(C)(C)NCC(O)COc1ccccc1OCC1CCCO1 (stereo unspecified),2.08,
COC(=O)/C=C(/C)N,6.98,
Nc1nc(N)nc(-c2cc(Cl)ccc2Cl)n1,,inactive
CC1(C)O[C@@H]2C[C@H]3[C@@H]4CCC5=CC(=O)C=C[C@]5(C)[C@@]4(F)[C@@H](O)C[C@]3(C)[C@]2(C(=O)CO)O1,5.59,
O=C1C(O)=C(O)C(=O)C(O)=C1O,-80.7,
NC(CS)C(=O)O (stereo unspecified),-0.382,
CCOC(=O)C1=C[C@@H](OC(CC)CC)[C@H](NC(C)=O)[C@@H](N)C1,7.77,
Cc1cccc(C(=O)O)c1O,16.6,
CC(C)(C)NCC(O)c1cc(O)cc(O)c1 (stereo unspecified),,inactive
Cc1cccc(C)c1NC(=O)CN1CCCCCC1,22.1,

# — PubChem BioAssay (NCATS)
